Lamin A splicing – qHTS Assay for Modulators of Lamin A Splicing | HeLa LMNA splicing GFP/RFP minigene ratio, 48 h | Potency, µM (doses to about 46.1 µM), for inactives: at the top dose ratio change, negative = inhibition, most hits filed as inhibitors | actives 0.01% (n = 200,000) | AID 1487, 2009; active = well fitted inhibition curve with a large enough effect in the signal ratio, with a control signal flat, not every such curve was filed as active; inconclusive = small, poorly fitted or top-dose-only effect, or effect the other way, or a change in a side signal; the % refers to the signal ratio; also: potency is read from the fitted curve at half-maximal effect
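Read-out is the ratio of GFP to DsRed2 object intensity, acquired by 488 nm laser-scanning cytometry on HeLa lamin A-EGFP minigene reporter cells. Compound incubation 48 hrs at 37 °C in Opti-MEM with 2% FBS; DMSO 0.5% final.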
ALOX12 inhib – qHTS Assay for Inhibitors of 12-hLO (12-human lipoxygenase) | purified 12-hLO, xylenol orange hydroperoxide absorbance | Potency, µM (top dose mostly 57.1 µM), for inactives: at the top dose activity change, negative = inhibition, usual class: inhibitors | actives 0.12% (n = 150,000) | AID 1452, 2008; active = well fitted inhibition curve with a large enough effect; inconclusive = small, poorly fitted or top-dose-only effect; also: potency is read from the fitted curve at half-maximal effect; nearly all actives have a fitted effect of over 55% in size
Target sequence (P18054 whole entry, looked up): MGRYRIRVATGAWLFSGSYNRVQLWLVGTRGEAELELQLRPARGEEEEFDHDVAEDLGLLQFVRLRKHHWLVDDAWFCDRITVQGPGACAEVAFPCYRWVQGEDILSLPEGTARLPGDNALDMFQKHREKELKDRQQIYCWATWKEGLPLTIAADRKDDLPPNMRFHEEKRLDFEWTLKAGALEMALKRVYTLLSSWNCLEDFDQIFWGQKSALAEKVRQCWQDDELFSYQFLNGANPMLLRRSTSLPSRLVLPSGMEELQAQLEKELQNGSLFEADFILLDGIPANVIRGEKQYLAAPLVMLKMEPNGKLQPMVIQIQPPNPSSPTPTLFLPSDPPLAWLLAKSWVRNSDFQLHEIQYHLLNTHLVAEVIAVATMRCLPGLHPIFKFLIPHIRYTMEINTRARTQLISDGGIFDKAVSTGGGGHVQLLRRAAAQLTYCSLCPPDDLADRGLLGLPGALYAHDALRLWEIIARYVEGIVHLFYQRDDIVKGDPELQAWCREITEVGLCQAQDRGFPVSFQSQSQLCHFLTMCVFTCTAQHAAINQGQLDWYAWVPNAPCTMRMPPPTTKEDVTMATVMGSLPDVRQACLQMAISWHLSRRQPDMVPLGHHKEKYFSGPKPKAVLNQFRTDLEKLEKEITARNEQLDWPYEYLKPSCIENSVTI
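Xylenol orange chromogenic assay: hydroperoxide from 12hLO oxidises Fe(II), giving red-shifted Fe(III)-XO absorbance. Conditions: 150 nM enzyme, 40 uM arachidonic acid, 25 mM Hepes pH 7.0, 0.01% Triton X-100, 30 min, room temperature.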
HPGD inh – qHTS Assay for Inhibitors of HPGD (15-Hydroxyprostaglandin Dehydrogenase); 15-hydroxyprostaglandin dehydrogenase [NAD(+)] (Homo sapiens), P15428; purified HPGD, NADH fluorescence kinetic, PGE2 substrate; Potency, µM, for the others: at the highest dose activity change, negative = inhibition, hits mostly inhibitors; actives 4.3% (n = 150,000); AID 894, 2007; also: potency is read from the fitted curve at half-maximal effect
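NADH formation kinetics: reaction with 30 uM PGE2 and 1 mM NAD+ (final), 20 nM enzyme, Tris-HCl pH 8 with Tween 20, after 15 min compound preincubation at room temperature. Fluorescence change, last versus first of five reads.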
ALDH1A1 inh – qHTS Assay for Inhibitors of Aldehyde Dehydrogenase 1 (ALDH1A1); Purified ALDH1A1, NADH fluorescence, propionaldehyde substrate; Potency, µM (titrated, usually from 75.3 µM), without a hit: at the highest dose activity, negative = inhibition, usual class: inhibitors; actives 7.3% (n = 220,000); AID 1030, 2008;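 also: potency is read from the fitted curve at half-maximal effect; plate controls were no enzyme wells and a reference inhibitor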
PNC inhibitor – High Content Assay for Compounds that inhibit the Assembly of the Perinucleolar Compartment; PC3M PTB-GFP, PNC prevalence imaging, 16 h; active compounds read low; activity change (PNC), negative = inhibition, % at 10 µM; actives 3.1% (n = 140,000); AID 2417, 2010;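 active = readout at or below -70, meaning at least 70% loss of cells showing the perinucleolar compartment, a nuclear body marking cancer cells; inconclusive = readout between -30 and a set limit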;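 also: plate controls were DMSO wells for no effect and camptothecin positive control wells for full effect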
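Compounds are pinned in duplicate onto adhered PC3M cells stably expressing GFP-tagged PTB and incubated 16 h at 37 C. Cells are then fixed, nuclei stained with Hoechst, and PNC-positive cells counted.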
The depositor's hits bear a star; u = inconclusive; x = no result shown; [ ] = remark or other dose. Compounds with a hit are over-represented: about 10% of the library has one in this group of screens. Unless noted, calls follow the shape of the dose curve; as a rule, active = well fitted inhibition curve with a large enough effect (not every such curve was filed as active); inconclusive = small, poorly fitted or top-dose-only effect, or another doubt; inactive = no such curve, though single readings can be large or run the other way. Unless noted, % is scaled to controls: 0 for no effect and ±100 for the full control effect.

SMILES	Lamin A splicing	ALOX12 inhib	HPGD inh	ALDH1A1 inh	PNC inhibitor
CNC(=S)Nc1ccc(OCc2ccccc2)cc1	-23.5%[46 µM]	x	x	31.6µM*	x
CSc1nnc(-c2sc3cc(C(F)(F)F)cnc3c2-c2ccccn2)n1C	-1.7%	7.1%	u	u	u
O=C(CSc1nc(Nc2ccccc2)nc(N2CCOCC2)n1)N1CCCC1	-19.6%	7.2%	-10.3%	-5.6%	u
CC(=O)c1ccc(N2CCN(CC(=O)Nc3cc(C)on3)CC2)cc1	x	x	x	0.7%	x
Cc1c(C)[n+](=O)c(-c2ccco2)c(C)n1[O-]	1.4%	0.1%	-14.9%	25.1µM*	33.7
COc1ccc(CCNC(=O)c2csc3c2CCCC3)cc1	-27.3%[46 µM]	x	x	0.794µM*	x
Cc1ccc([N+](=O)[O-])cc1N=Nc1c(-c2ccc([N+](=O)[O-])cc2)[nH]n(C(N)=S)c1=O	x	x	x	11.2µM*	x
CC1(C)CC(=O)C(N=Nc2ccc(C(F)(F)F)cc2[N+](=O)[O-])=C(O)C1	x	x	x	3.55µM*	x
CCOC(=O)N/N=C1\CC(C)CC(C)(C)C1 (centres undefined)	-1.2%	2.2%	-2.1%	16.3%	4.6
CC1=C(C(=O)OC2CCCC2)C(c2ccc(C)o2)C2=C(CC(c3cccs3)CC2=O)N1 (centres undefined)	-23.2%	-13.3%	-19.3%	14.1µM*	u
Cc1ccc(OCCCCn2ccnc2)c([N+](=O)[O-])c1	x	x	x	1.58µM*	x
CC(C)(C)CC(=O)NC1CC(=O)N(c2ccc3c(c2)OCCO3)C1 (centres undefined)	16.1%[46 µM]	x	x	x	x
CC(=O)Nc1ccc(NC(=O)Cn2nc([N+](=O)[O-])c(Br)c2C)cc1	u	x	x	3.1%	x
COCCOC(=O)c1c(C)oc2ccc(OCc3ccccc3)cc12	-3.9%	1.7%	-6.6%	4.3%	-113.8*
O=c1oc2ccccc2nc1/C=C(O)/C=C/c1ccc(F)cc1	u	u	u	-136.8%	-18.6
COc1ccc(C(=O)CCNc2cccc(Cl)c2)cc1	-3.3%	1.4%	-0.2%	3.16µM*	-15.6
Cc1ccc(S(=O)(=O)c2nc(-c3ccco3)oc2NCC2CCCO2)cc1 (centres undefined)	0.0%	-2.6%	-16.6%	10µM*	13.1
O=C(NCc1ccco1)c1ccc2c(c1)C(=O)N(Cc1ccccc1)C2=O	-1.1%	-1.8%	-25.8%	12.6µM*	u
CCOc1ccc(-n2c(N)c(C(=O)N3CCN(C)CC3)sc2=S)cc1	-3.7%[46 µM]	x	x	-11.9%	x
COCCNC(=O)[C@H](C)/C=C/C(NC(=O)OCc1ccccc1)c1ccc(C(=O)OC)cc1 (some centres undefined)	x	-1.4%	-13.2%	u	x
O=C(CC1=NCCNC(c2ccccc2)C1)c1ccccc1O (centres undefined)	3.1%	u	25.1µM*	17.8µM*	31.1
COc1ccc(N2C(=O)CSC23C(=O)N2CCCc4cccc3c42)cc1 (centres undefined)	4.8%	-2.5%	-6.7%	11.2µM*	-5.3
Cc1ccc(CNC(=O)c2ccc(CNc3c(N4CCCC4)c(=O)c3=O)cc2)cc1	5.3%	-4.5%	14.1µM*	u	5.5
O=C(NC1CCCC1)C(c1ccncc1)N(Cc1cccs1)C(=O)c1csnn1 (centres undefined)	-2.1%	-18.0%	-18.2%	3.55µM*	-16.8
C=CCN1C(=O)N/C(=C/c2ccc(N3CCOCC3)o2)C1=O	u	-2.9%	-20.0%	u	48.4
SMILES	Lamin A splicing	ALOX12 inhib	HPGD inh	ALDH1A1 inh	PNC inhibitor
N#CC1=C(N)C(C#N)(C#N)C(c2ccncc2)C2CN(C(=O)OCc3ccccc3)CC=C12 (centres undefined)	-28.8%	-0.6%	-8.9%	u	-118.9*
COc1ccc(-c2csc(NC(=S)NC(=O)/C=C/c3ccco3)n2)cc1OC	u	-0.8%	-23.3%	-5.4%	-105.8*
O=C(O)COc1cccc(-c2ocnc2-c2nc(-c3ccccc3)c(-c3ccccc3)o2)c1	x	-1.0%	u	u	x
O=C1c2ccccc2NC(c2ccc(-c3ccc(Br)cc3)o2)N1O (centres undefined)	u	u	-27.5%	0.8%	-19.4
C[C@H]1CN(CCO)CCN1c1ccccc1	x	2.8%[11.4 µM]	-3.5%	6.8%[13.5 µM]	x
Cc1ccnc(NC(=O)CN(C)S(=O)(=O)c2cccc3nsnc23)c1	4.3%	-0.8%	-14.7%	-0.2%	64.0
O=C(Nc1nnc(CSCc2ccc(F)cc2)s1)c1ccc([N+](=O)[O-])cc1	u	1.4%	u	u	-96.1*
CCC(NC(=O)CCCc1ccccc1)c1ccccc1 (centres undefined)	-1.5%	-2.1%	-7.0%	-4.1%	-9.6
Cc1cc(C)cc(NS(=O)(=O)c2ccc3[nH]cc(C(=O)N4CCc5ccccc54)c(=O)c3c2)c1	u	-8.3%	-25.7%	10µM*	-17.1
CCCCNC(=O)c1ccccc1Cl	9.7%	1.5%	8.91µM*	14.5%	-21.9
COCCNC(=O)c1ccc(N(C)S(=O)(=O)c2ccc(OC)c(OC)c2)cc1	-6.7%	-1.4%	6.31µM*	-13.3%	161.8
CN(C)c1ccc(NC(=O)CSC2=Nc3ccccc3C3=NC(CC(=O)NCc4ccc5c(c4)OCO5)C(=O)N23)cc1 (centres undefined)	4.3%[46 µM]	x	x	x	x
CCOC(=O)c1sc(N)c(C(=O)OCC)c1COC(=O)C1CC(=O)N(Cc2ccco2)C1 (centres undefined)	-2.1%	-9.8%	-20.9%	20µM*	41.1
CSc1ccccc1C(=O)NCCSc1ccccc1	8.2%	0.7%	15.8µM*	-4.5%	-15.2
CC[C@H](C)N(C)C(=O)c1cc2ccccc2c(-c2ccccc2Cl)n1	x	-2.8%	2.5%	-1.0%	x
O=S(=O)(Nc1ccc(-c2ccc(N3CCCC3)nn2)cc1)c1ccccc1Cl	-17.4%[46 µM]	x	x	x	x
COC(=O)c1sccc1NC(=O)CSc1cc(Cl)ccc1Cl	13.1%	-5.7%	-21.6%	u	u
Cn1c(SCC(=O)N2CCOCC2)nnc1-c1cccc(NC(=O)c2ccccc2F)c1	1.4%	-0.1%	-15.1%	25.1µM*	24.9
COCC(=O)N1CCc2nc(-c3ccc(OC)cc3C)c3c(c2C1)CO[C@@H](c1ccccc1)C3	u	2.8%[11.4 µM]	-9.9%	4.0%[13.5 µM]	x
COc1ccc(N=NC2=C(O)CC(C)(C)CC2=O)c(OC)c1	-3.6%	-0.6%	-13.2%	0.282µM*	11.4
Cc1cccc(NC(=O)CSc2ccc(-c3ccco3)nn2)c1C	4.3%	0.4%	-16.5%	23.8µM*	4.0
OCCCSCCO	x	0.7%[11.4 µM]	-1.6%	6.5%[13.5 µM]	x

Assay outcomes: PubChem, National Center for Advancing Translational Sciences (NCATS)
